Measurements reported in the supplement of paper PMC11732987, “Enantioselective OTUD7B fragment discovery through chemoproteomics screening and high-throughput optimisation” (Communications Chemistry, 2025).

Assays:
Experiment in all cases: log2 ratio of Biotin-Ahx-Ub-VS probe labelling (fragment/DMSO); higher = less target engagement (more negative = stronger competition), active = hit call of the paper (q ≤ 0.05, log2 ratio ≤ -1)
Details in all cases: compound concentration: 200 uM; treatment time: 3 h
[1] = biological target: USP34 (UniProt Q70CQ2)
Sequence of USP34 (Q70CQ2 whole entry, the tested form may be a part): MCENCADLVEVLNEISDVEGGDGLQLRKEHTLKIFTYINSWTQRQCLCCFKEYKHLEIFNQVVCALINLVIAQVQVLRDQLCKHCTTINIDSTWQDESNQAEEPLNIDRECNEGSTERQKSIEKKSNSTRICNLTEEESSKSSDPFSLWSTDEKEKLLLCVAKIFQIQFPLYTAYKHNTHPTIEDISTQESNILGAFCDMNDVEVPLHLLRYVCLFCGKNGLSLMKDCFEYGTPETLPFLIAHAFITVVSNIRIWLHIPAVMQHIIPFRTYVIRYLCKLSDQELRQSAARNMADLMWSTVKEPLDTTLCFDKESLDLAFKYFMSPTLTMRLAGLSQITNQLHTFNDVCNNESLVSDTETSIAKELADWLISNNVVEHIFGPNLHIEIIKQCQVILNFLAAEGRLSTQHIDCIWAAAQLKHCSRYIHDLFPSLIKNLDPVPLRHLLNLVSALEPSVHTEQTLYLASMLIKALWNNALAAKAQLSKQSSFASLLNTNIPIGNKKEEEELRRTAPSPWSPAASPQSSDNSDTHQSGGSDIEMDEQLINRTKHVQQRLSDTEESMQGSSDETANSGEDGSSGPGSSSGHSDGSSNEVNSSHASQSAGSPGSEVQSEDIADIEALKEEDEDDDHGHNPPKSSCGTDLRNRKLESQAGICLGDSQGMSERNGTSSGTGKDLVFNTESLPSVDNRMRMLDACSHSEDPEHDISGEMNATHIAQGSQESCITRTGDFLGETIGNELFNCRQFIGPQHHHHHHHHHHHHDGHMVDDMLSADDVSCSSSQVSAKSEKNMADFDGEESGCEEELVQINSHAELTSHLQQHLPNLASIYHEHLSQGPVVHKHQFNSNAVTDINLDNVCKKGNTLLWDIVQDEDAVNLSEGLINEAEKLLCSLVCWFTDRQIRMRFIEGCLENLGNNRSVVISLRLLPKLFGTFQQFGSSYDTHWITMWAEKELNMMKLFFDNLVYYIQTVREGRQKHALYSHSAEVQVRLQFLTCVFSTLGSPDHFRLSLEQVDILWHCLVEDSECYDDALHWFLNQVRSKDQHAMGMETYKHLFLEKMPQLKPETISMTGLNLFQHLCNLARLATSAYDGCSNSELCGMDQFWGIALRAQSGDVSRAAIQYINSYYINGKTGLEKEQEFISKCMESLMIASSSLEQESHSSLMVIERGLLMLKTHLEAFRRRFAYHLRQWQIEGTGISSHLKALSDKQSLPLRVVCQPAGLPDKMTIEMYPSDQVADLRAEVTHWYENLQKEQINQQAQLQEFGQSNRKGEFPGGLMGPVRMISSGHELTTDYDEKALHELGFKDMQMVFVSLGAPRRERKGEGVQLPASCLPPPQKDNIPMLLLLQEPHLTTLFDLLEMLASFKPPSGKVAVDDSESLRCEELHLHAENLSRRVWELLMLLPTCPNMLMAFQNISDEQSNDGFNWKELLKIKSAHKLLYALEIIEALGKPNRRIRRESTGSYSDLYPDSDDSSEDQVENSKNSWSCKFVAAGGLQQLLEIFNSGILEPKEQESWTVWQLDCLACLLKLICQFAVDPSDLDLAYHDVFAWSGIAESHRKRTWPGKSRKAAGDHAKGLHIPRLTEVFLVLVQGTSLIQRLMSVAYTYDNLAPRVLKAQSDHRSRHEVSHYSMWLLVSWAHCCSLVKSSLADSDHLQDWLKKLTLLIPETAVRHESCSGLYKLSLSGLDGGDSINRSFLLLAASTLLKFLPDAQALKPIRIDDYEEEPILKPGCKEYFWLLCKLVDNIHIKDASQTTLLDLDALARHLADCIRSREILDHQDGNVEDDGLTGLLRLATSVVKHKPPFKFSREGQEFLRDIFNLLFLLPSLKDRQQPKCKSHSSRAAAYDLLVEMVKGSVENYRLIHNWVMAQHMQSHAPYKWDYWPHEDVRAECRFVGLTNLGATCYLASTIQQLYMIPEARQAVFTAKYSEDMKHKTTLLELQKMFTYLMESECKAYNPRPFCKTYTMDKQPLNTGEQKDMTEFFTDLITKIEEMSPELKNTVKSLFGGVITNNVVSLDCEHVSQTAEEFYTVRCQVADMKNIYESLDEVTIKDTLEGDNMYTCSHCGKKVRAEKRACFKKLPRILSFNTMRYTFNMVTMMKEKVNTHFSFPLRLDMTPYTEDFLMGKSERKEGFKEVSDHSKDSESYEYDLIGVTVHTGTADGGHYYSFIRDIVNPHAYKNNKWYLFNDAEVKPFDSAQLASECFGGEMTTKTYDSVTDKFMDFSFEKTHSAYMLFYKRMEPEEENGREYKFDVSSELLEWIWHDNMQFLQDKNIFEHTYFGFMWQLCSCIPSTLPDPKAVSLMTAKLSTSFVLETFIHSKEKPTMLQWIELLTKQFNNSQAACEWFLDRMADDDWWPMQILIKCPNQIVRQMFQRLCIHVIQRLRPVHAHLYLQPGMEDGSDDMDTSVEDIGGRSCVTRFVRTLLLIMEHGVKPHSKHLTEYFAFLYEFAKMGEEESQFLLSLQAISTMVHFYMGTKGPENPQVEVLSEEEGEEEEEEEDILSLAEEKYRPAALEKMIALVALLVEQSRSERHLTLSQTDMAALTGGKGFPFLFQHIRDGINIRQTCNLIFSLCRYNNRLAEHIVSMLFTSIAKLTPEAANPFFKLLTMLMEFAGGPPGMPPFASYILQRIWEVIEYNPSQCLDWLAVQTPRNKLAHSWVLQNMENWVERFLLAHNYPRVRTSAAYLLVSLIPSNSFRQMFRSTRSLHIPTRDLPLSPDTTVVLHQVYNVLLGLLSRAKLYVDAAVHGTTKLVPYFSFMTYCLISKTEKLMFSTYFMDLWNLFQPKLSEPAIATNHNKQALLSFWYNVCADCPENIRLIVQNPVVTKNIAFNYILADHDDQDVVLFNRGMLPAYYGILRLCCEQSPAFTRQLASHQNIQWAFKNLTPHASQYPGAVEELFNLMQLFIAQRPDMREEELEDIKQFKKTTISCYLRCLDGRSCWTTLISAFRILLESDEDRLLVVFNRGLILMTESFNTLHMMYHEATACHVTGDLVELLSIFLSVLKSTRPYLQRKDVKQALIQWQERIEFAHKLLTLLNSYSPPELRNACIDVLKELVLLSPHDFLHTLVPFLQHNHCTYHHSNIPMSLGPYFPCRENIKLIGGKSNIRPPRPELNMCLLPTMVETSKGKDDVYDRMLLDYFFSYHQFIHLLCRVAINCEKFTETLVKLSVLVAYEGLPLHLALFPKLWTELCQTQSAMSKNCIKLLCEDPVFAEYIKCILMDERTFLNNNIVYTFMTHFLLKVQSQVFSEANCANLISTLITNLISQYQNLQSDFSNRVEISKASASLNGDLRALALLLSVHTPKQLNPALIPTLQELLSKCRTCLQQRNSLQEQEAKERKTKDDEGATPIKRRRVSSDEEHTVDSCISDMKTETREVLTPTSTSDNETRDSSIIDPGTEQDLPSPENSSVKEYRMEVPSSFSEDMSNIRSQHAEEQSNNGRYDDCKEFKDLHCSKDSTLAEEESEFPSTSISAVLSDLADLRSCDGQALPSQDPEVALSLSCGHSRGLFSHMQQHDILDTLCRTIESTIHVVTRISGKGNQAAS
Method in brief: (§1)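 Labelling with Biotin-Ahx-Ub-VS (0.5 µM final, 1 h) followed a 3 h triplicate treatment of HEK293T lysate (495 µg per sample, Tris/CHAPS/IGEPAL buffer with protease inhibitors) with fragment at 200 µM or vehicle. Labelled DUBs were NeutrAvidin-enriched, digested with LysC and trypsin, and run by diaPASEF LC-MS/MS. The values, average log2 fragment/vehicle ratios by unpaired t-test, come from global-median-normalised Spectronaut label-free quantities. Proteins with ≥2 unique peptides were used.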

[2] = biological target: T1, USP36 (UniProt Q9P275)
T1 sequence (whole entry): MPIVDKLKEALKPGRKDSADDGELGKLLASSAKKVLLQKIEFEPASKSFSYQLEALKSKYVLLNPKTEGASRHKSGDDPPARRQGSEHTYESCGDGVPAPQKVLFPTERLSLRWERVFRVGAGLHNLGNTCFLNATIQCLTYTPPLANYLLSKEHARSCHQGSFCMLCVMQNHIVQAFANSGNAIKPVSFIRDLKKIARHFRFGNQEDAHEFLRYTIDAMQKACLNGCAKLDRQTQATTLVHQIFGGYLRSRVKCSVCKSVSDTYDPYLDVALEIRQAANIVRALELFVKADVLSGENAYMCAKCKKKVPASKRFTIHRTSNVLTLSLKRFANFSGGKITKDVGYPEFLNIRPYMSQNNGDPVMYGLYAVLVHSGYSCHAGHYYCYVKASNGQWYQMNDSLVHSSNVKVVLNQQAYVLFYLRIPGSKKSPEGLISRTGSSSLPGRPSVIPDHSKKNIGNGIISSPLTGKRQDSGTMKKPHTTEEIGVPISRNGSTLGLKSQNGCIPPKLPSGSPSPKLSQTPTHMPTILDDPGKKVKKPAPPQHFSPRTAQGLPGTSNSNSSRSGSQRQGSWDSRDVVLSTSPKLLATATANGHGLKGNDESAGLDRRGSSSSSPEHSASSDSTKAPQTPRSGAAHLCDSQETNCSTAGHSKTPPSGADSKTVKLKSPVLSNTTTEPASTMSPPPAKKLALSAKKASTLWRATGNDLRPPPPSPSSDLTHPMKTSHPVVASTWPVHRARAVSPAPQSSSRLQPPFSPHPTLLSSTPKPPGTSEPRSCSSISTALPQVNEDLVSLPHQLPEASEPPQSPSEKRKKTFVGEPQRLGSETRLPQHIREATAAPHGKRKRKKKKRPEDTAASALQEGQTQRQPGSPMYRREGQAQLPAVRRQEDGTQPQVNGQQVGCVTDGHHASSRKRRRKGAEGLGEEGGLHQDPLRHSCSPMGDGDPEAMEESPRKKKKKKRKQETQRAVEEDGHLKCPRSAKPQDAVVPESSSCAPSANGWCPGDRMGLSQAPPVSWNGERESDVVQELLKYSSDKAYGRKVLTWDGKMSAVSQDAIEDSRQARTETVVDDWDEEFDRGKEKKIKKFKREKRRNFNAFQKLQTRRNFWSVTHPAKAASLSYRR
Method in brief: as §1

[3] = biological target: T2, USP38 (UniProt Q8NB14)
T2 sequence (whole entry): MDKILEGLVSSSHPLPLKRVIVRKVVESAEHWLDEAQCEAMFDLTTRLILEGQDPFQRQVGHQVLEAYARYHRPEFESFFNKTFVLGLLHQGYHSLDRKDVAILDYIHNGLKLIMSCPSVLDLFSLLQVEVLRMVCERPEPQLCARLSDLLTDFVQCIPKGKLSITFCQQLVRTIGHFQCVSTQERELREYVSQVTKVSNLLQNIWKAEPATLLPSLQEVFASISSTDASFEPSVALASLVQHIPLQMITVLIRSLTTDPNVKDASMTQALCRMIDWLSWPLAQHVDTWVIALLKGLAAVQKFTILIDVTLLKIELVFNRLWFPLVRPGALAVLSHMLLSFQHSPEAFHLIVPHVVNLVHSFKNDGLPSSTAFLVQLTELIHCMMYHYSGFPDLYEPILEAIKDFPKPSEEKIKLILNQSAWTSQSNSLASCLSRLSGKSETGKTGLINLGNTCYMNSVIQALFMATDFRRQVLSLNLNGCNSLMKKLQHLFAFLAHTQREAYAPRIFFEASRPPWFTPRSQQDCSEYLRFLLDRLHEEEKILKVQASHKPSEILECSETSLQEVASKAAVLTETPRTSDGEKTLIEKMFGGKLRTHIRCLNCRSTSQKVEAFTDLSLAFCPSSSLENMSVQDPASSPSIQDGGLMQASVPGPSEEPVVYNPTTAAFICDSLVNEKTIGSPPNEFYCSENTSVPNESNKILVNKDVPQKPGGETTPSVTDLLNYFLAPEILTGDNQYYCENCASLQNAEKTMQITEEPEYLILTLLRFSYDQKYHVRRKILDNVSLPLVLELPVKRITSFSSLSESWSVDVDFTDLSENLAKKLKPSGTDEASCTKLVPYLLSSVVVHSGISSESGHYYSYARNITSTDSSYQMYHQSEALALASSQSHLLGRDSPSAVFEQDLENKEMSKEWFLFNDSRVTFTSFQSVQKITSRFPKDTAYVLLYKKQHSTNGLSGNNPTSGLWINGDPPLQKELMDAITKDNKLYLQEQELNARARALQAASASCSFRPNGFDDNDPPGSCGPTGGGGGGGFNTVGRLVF
Method in brief: as §1

[4] = biological target: T3, USP39 (UniProt Q53GS9)
T3 sequence (whole entry): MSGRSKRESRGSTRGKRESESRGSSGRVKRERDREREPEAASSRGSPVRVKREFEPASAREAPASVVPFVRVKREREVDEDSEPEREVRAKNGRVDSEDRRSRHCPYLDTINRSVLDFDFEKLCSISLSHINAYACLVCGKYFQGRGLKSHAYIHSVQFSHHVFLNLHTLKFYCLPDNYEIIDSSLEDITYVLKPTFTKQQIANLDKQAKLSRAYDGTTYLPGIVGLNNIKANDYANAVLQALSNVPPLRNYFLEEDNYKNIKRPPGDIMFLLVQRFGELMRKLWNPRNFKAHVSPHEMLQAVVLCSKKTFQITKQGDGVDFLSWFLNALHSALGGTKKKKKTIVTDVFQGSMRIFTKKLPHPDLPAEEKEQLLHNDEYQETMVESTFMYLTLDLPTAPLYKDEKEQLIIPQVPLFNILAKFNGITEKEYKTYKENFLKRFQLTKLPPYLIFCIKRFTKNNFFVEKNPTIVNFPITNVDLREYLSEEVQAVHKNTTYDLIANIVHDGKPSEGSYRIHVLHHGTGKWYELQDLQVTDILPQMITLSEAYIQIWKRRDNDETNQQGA
Method in brief: as §1

[5] = biological target: T4, USP4 (UniProt Q13107)
T4 sequence (whole entry): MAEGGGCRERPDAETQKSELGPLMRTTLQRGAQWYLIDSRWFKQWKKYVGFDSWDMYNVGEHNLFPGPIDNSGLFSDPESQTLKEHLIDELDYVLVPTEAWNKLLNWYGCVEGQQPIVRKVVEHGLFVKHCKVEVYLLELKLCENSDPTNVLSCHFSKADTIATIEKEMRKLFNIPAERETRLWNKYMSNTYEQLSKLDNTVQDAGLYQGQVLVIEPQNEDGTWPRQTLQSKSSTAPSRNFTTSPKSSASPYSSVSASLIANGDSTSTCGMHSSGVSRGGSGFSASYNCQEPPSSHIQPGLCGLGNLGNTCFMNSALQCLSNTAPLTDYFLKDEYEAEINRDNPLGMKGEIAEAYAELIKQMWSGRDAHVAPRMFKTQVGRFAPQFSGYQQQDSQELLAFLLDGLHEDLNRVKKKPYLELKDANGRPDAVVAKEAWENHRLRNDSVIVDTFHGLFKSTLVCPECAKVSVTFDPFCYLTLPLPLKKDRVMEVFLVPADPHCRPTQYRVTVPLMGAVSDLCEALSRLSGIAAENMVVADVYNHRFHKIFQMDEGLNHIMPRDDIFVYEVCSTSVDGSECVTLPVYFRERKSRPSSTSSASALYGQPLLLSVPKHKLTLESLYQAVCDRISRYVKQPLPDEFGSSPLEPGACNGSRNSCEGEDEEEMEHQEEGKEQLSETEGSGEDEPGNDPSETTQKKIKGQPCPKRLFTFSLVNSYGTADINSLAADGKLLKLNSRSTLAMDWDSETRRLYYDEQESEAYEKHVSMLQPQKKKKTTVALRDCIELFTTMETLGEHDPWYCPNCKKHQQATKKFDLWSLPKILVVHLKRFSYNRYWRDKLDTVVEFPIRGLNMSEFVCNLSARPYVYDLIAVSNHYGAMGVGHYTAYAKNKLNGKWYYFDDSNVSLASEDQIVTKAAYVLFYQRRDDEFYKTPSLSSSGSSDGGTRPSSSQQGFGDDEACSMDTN
Method in brief: as §1

Measured: log2 ratio of Biotin-Ahx-Ub-VS probe labelling

O=C(CCl)NC1(c2ccc3c(c2)OCCO3)CCCC1
inactive: [1] -0.146 | [2] -0.197 | [3] -0.013 | [4] 0.277 | [5] -0.0625
